Assay results published in PubChem BioAssay (NCATS).
Where “and” joins values, the source holds several entries; their conditions need not be identical. Equal values may be shown once. Results filed as inconclusive are left out. Calls of active or inactive are those of the source. Unless noted, calls come from the whole dose curve; as a rule, active = well fitted curve in the direction sought with a large enough effect; inconclusive = small, poorly fitted or top-dose-only effect, or another doubt; inactive = no such curve, though single readings can be large; an effect the other way counts as inactive or inconclusive.

Key:
[1] = Cell Viability - Jurkat (AID 426;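 active = dose-dependent loss of cell ATP signal giving a full or clear fitted curve, ranked by lower potency value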;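 note: potency is the fitted concentration of half-maximal effect; cells exposed to compound for 40 hours at 37 °C before ATP read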); details: qHTS
Method in brief: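 Jurkat (Clone E6-1) cells, 5000/well in complete medium, exposed to compounds for 40 hr at 37C; intracellular ATP measured by CellTiter-Glo luminescence after 20 min at room temperature. AC50 from Hill fits.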

[2] = Cell Viability - Hek293 (AID 427;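 active = compounds whose dose-response curve shows a full or clear partial loss of cell viability, called from curve shape rather than a numeric limit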;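 note: potency is the fitted concentration of half-maximal effect; cells exposed to compound for 40 hours at 37 °C before reading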); details: qHTS
Method in brief: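 AC50 values derive from Hill-modelled concentration-response of ATP-based luminescence, normalized between DMSO-only and 100 uM tamoxifen controls. Cells were exposed in complete culture medium for 40 hr at 37 °C before detection.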

[3] = biological target: Cytochrome P450 3A4 (Homo sapiens) (UniProt P08684); assay: qHTS Assay for Inhibitors and Substrates of Cytochrome P450 3A4 (AID 884); details: recombinant CYP3A4, Luciferin-PPXE luminescence; series mostly up to 57.1 µM; note: % is set by controls: 0 for no effect and ±100 for the full control effect; nearly all actives have a fitted effect of over 50% in size
Method in brief: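 20 nM human CYP3A4 with 25 uM Luciferin-PPXE (at KM) in 200 mM KPO4, preincubated 10 min with compound; NADPH regeneration started a 60 min RT reaction. Luciferin detected by luminescence, normalized to 57 uM ketoconazole as full inhibition.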

[4] = MultiTox-Fluor Cytotoxicity Assay - LYMP1-002 - Dead Cells (AID 960); details: LYMP1-002 lymphoblastoid cells, dead-cell protease fluorescence; series mostly up to 46.1 µM;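 note: 0% = DMSO and 100% = tetraoctylammonium bromide; nearly all actives have a fitted effect of over 60% in size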
Method in brief: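 Human lymphoblastoid LYMP1-002 cells, 2500/well, treated 16 h at 37 C; dead-cell protease cleavage of bis-AAF-R110 read by fluorescence (485/520); normalized to DMSO and 15 uM tetraoctylammonium bromide; AC50 from Hill fit.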

[5] = Cell Viability - LYMP2-015 (AID 971); details: LYMP2-015 lymphoblastoid cell viability; series mostly up to 92.2 µM;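 note: 0% = DMSO only and full effect = 92 µM tetraoctylammonium bromide; nearly all actives have a fitted effect of over 55% in size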
Method in brief: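 LYMP2-015 human lymphoblastoid cells (2500/well) in complete medium, compound-treated 24 h at 37 C; viability read as cellular ATP by CellTiter-Glo luminescence after 30 min at room temperature. AC50 from Hill-equation fits of qHTS concentration-response data.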

[6] = Cell Viability - LYMP2-010 (AID 981); details: LYMP2-010 lymphoblastoid cell viability, qHTS; series mostly up to 92.2 µM;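 note: cells exposed to compound for 24 hours at 37 °C; % is set by controls: 0 for no effect and ±100 for the full control effect; nearly all actives have a fitted effect of over 55% in size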
Method in brief: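 Human lymphoblastoid LYMP2-010 cells (2500/well) treated 24 h at 37 C in complete medium; viability read as intracellular ATP by CellTiter-Glo luminescence. AC50 from Hill fits of concentration-response data; tetraoctylammonium bromide positive control.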

[7] = biological target: Glucocorticoid receptor (Homo sapiens) (UniProt P04150); assay: qHTS assay for small molecule agonists of glucocorticoid receptor signaling (AID 588532; active = well fitted curve in the direction sought with a large enough effect in the signal ratio, with a control signal flat; the % refers to the signal ratio;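 note: 100% = dexamethasone at 0.1 µM and 0% = DMSO only wells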); details: HeLa MMTV-bla, beta-lactamase ratio, agonist, 18 h; stronger effect = higher value; percent of dexamethasone control, DMSO zero
Method in brief: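 Stimulation of a glucocorticoid response element-driven beta-lactamase gene was measured in HeLa cells. Responses were scaled between DMSO basal and 0.1 uM dexamethasone, then fitted for half-maximal stimulation.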

[8] = qHTS assay for small molecule agonists of retinoid X receptor alpha signaling (AID 588544); details: HEK293T RXRa-UAS-bla, beta-lactamase reporter, 18 h; 530 nm emission
[9] = biological target: Voltage-gated inwardly rectifying potassium channel KCNH2 (Homo sapiens) (UniProt Q12809); assay: qHTS Assay for Small Molecule Inhibitors of the Human hERG Channel Activity (AID 588834); details: U2OS BacMam hERG, FluxOR thallium flux fluorescence; series mostly up to 92.2 µM;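 note: top concentration of the series differs between compounds; % is set by controls: 0 for no effect and ±100 for the full control effect; lower thallium flux fluorescence means stronger hERG block; nearly all actives have a fitted effect of over 50% in size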
Method in brief: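 Measured: FluxOR fluorescence after thallium stimulation in U2OS cells transduced with hERG by baculovirus. Compounds pre-incubated around 10 min; medium Opti-MEM with 2% FCS. AC50 from Hill equation.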

[10] = qHTS assay for small molecule activators of the p53 signaling pathway (AID 651743; active = well fitted activation curve with a large enough effect in the signal ratio, not every such curve was filed as active; the % refers to the signal ratio; note: % of control where 0% means no effect); details: HCT-116 p53RE-bla, beta-lactamase FRET ratio, 16 h; activation: stronger effect = higher value
Method in brief: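 Cell-based beta-lactamase reporter (p53 response elements, HCT-116 background). After a 5-hour preincubation, cells received compound for 16 hours at 37 C; substrate development ran 2 hours at room temperature.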

[11] = qHTS assay for small molecule activators of the nuclear factor-kappa B (NF-kB) signaling pathway (AID 651749; active = well fitted activation curve with a large enough effect in the signal ratio; the % refers to the signal ratio; note: % of control where 0% means no effect); details: NF-kB-bla ME-180 cells, beta-lactamase FRET ratio, 16 h; stronger effect = higher value
Method in brief: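 Screening used 2,000 ME-180 reporter cells per well exposed to pinned compound (23 nL) or DMSO; after 16 hr at 37C, beta-lactamase expression under NF-kB control was assessed through FRET.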

[12] = qHTS assay for small molecule disruptors of the mitochondrial membrane potential - 1 hr assay (AID 651754; calls by dose curve; note: nearly all actives have a fitted effect of over 35% in size; note: potency is the fitted concentration of half-maximal effect); details: series mostly up to 92.2 µM
Method in brief: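 HepG2 cells, attached overnight, were exposed to compound for 1 hr at 37C, then stained 30 min with a potentiometric dye. Ratio of red aggregate (590nm) to green monomer (535nm) fluorescence reports membrane potential; collapse shifts signal toward green.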

[13] = biological target: Nuclear receptor ROR-gamma (Homo sapiens) (UniProt P51449); assay: qHTS assay for small molecule antagonists of the retinoid-related orphan receptor gamma (ROR-gamma) signaling pathway (AID 651802); details: ROR-gamma antagonist cell reporter assay; series mostly up to 92.2 µM; note: nearly all actives have a fitted effect of over 60% in size; note: potency is the fitted concentration of half-maximal effect
Method in brief: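 CHO cells with TET-inducible ROR-gamma and RORE-luciferase reporter, dosed then doxycycline-induced. After 16 h at 37C, One-Glo luminescence read; decreased signal indicates antagonism.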

[14] = qHTS assay for small molecule agonists of the antioxidant response element (ARE) signaling pathway measured by Nrf2-dependant transcriptional activity (AID 720636; active = well fitted curve in the direction sought with a large enough effect in the repeat runs; an effect the other way counts as inactive or inconclusive;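 note: HepG2 cells with an ARE-driven luciferase reporter; % of control where 0% means no effect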); details: ARE-luc HepG2, Nrf2 luciferase reporter, 16 h; series mostly up to 92.4 µM
Method in brief: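 Cells: ARE-luc HepG2 with Nrf2-responsive luciferase. Medium contained 1% dialyzed FBS. Compound exposure lasted 16 hr at 37 C and 5% CO2, followed by ONE-Glo luciferase detection.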

[15] = qHTS assay for small molecule antagonists of the retinoid-related orphan receptor gamma (ROR-gamma) signaling pathway - cell viability counter screen (AID 720652; active = well fitted curve in the direction sought with a large enough effect in the repeat runs; an effect the other way counts as inactive or inconclusive;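 note: compound exposure lasted 16 hr before ATP read; % is set by controls: 0 for no effect and ±100 for the full control effect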); details: RORgamma reporter cell line viability counter screen; series mostly up to 92.2 µM
Method in brief: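 CHO cells carrying TET-inducible ROR and RORE-luciferase reporter, plated 5 hr, then dosed with compound plus doxycycline. After 16 hr at 37 C, viability read as intracellular ATP by CellTiter-Glo luminescence.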

[16] = qHTS assay for small molecule activators of the human pregnane X receptor (PXR) signaling pathway (AID 720659; call rule not given here; note: 0% is about no effect); details: DPX-2 HepG2 CYP3A4-luciferase, 24 h; series mostly up to 92.3 µM
[17] = Cell Viability - SK-N-SH (AID 435; calls by dose curve;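 note: potency is the fitted concentration of half-maximal effect; compound exposure lasted 40 h at 37 °C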); details: SK-N-SH neuroblastoma cell viability qHTS
Method in brief: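 Cells seeded at 1500 per well and incubated 5 hr at 37 °C. Compound added, then 40 hr at 37 °C. CellTiter-Glo added, 20 min at room temperature, luminescence read.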

[18] = biological target: Vitamin D3 receptor (Homo sapiens) (UniProt P11473); assay: qHTS assay for small molecule agonists of vitamin D receptor signaling (AID 588543; calls by dose curve;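 note: 0% = DMSO basal and 100% = reference agonist control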); details: HEK293T VDR-UAS-bla, beta-lactamase ratio, 16 h; series mostly up to 76.8 µM
Method in brief: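 qHTS in agonist mode: compound titrations stimulate a VDR-driven β-lactamase reporter in HEK293T cells over 16 h at 37 °C. Response normalized to 50 nM 1α,25-dihydroxyvitamin D3 = 100%, DMSO = 0%; Hill fitting gives EC50 and maximal response.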

[19] = biological target: Thyroid hormone receptor beta (Homo sapiens) (UniProt P10828); assay: qHTS assay for small molecule agonists of thyroid hormone receptor beta signaling (AID 588545; calls by dose curve); details: TR-UAS-bla GripTite HEK 293, beta-lactamase ratio, agonist mode, 18 h; series mostly up to 76.7 µM
Method in brief: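 HEK 293 TR-UAS-bla; agonist mode; 18 hrs, 37 C; CCF4, ex 405/em 460 and 530 nm; norm. T3 10 nM = 100%, DMSO = 0%; Hill fit → EC50, efficacy.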

[20] = Cell Viability - SH-SY5Y (AID 544); details: SH-SY5Y neuroblastoma cell viability; viability change, negative = cytotoxic: at 92.2 µM (top of the series);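 note: 0% = DMSO alone and -100% = 100 µM tamoxifen; nearly all actives have a fitted effect of over 55% in size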
Method in brief: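 SH-SY5Y human neuroblastoma cells (1500/well) incubated 5 h, then compound-treated 40 h at 37 °C in complete medium. Viability read as intracellular ATP by CellTiter-Glo luminescence after 20 min; AC50 from Hill-equation fits of qHTS concentration-response.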

Sequence of Nuclear receptor ROR-gamma (Homo sapiens) (P51449 whole entry, looked up): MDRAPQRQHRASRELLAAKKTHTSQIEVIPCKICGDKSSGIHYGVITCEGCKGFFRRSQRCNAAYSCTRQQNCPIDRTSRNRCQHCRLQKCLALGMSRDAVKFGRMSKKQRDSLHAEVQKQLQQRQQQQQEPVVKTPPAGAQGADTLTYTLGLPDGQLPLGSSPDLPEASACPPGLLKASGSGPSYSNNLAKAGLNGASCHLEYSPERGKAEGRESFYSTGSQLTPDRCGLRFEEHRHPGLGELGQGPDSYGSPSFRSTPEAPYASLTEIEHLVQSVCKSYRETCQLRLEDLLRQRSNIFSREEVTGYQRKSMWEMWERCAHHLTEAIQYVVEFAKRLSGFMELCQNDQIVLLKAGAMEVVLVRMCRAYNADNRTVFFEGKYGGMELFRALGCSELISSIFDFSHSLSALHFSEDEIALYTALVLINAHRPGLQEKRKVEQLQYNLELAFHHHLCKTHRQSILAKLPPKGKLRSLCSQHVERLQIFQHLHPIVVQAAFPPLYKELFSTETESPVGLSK
Sequence of Glucocorticoid receptor (Homo sapiens) (P04150 whole entry, looked up): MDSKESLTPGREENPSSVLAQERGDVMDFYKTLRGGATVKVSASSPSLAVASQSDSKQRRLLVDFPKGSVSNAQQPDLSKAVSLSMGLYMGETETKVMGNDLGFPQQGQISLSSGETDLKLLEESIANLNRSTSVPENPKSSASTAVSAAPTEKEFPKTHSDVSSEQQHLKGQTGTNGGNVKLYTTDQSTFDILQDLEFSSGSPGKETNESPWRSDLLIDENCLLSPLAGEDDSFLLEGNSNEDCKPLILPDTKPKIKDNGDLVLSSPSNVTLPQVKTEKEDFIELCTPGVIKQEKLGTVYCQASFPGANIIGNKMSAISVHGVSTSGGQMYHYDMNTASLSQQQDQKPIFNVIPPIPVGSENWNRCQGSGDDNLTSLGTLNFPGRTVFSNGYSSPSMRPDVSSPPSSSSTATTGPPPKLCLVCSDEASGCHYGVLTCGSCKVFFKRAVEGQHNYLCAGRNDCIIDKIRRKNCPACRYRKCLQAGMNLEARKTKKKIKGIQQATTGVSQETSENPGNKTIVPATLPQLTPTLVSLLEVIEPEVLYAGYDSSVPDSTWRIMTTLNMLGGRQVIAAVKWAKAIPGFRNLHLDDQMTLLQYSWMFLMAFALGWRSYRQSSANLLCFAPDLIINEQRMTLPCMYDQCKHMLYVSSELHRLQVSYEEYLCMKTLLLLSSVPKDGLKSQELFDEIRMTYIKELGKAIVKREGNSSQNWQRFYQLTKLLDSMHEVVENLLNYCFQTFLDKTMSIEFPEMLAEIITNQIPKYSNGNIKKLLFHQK
Sequence of Voltage-gated inwardly rectifying potassium channel KCNH2 (Homo sapiens) (Q12809 whole entry, looked up): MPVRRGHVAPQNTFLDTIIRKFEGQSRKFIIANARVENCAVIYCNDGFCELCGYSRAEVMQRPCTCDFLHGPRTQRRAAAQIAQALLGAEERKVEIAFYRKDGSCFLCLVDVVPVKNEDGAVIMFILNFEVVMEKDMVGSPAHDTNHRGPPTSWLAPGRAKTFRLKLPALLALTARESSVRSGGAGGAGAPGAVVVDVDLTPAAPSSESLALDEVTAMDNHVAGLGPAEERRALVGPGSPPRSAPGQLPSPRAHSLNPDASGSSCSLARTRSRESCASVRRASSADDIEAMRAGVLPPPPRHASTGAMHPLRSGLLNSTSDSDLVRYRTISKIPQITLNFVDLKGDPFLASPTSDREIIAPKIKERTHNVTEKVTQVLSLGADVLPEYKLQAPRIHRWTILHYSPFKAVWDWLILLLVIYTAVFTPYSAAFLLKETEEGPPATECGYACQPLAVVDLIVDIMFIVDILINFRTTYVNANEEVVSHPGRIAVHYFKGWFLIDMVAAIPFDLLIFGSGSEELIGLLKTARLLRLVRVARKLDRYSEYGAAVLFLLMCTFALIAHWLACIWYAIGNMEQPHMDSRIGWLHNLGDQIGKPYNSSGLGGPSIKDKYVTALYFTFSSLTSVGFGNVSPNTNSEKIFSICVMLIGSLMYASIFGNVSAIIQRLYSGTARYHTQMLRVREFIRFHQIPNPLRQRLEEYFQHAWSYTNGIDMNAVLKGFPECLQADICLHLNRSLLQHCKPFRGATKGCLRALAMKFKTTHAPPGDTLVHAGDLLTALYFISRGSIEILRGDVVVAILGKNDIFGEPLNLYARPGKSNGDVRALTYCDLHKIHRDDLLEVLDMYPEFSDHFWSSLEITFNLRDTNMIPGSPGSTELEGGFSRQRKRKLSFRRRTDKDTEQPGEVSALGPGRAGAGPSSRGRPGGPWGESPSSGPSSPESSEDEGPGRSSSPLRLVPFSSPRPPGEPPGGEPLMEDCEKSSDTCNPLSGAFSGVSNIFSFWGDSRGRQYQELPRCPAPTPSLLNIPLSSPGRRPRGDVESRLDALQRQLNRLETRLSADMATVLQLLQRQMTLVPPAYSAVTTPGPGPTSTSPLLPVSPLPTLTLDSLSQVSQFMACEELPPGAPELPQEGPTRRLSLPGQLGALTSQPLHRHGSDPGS
Sequence of Vitamin D3 receptor (Homo sapiens) (P11473 whole entry, looked up): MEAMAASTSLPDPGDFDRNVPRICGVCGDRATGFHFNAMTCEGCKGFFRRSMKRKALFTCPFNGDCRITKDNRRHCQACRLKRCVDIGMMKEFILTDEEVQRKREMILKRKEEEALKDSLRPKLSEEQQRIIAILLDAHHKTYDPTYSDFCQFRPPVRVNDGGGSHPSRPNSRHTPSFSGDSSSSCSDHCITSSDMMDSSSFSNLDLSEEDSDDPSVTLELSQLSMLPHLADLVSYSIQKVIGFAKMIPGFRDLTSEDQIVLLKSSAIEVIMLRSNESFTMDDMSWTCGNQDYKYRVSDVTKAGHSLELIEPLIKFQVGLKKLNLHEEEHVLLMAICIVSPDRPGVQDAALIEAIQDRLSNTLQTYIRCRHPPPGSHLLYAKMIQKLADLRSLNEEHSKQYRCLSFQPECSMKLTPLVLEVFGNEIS
Sequence of Cytochrome P450 3A4 (Homo sapiens) (P08684 whole entry, looked up): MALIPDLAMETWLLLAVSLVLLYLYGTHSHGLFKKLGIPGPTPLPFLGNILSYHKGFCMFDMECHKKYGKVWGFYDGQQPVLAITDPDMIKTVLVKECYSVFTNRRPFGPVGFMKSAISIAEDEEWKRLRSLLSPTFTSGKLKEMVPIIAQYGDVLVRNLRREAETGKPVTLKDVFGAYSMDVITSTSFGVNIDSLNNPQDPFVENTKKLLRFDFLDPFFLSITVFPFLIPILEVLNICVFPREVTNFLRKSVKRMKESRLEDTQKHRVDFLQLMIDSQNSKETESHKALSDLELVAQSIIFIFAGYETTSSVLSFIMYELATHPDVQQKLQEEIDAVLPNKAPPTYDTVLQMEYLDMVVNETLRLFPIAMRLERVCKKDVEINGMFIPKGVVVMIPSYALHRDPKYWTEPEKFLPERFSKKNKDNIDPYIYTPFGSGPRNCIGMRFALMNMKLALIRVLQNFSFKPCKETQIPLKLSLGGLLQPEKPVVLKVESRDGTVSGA
Sequence of Thyroid hormone receptor beta (Homo sapiens) (P10828 whole entry, looked up): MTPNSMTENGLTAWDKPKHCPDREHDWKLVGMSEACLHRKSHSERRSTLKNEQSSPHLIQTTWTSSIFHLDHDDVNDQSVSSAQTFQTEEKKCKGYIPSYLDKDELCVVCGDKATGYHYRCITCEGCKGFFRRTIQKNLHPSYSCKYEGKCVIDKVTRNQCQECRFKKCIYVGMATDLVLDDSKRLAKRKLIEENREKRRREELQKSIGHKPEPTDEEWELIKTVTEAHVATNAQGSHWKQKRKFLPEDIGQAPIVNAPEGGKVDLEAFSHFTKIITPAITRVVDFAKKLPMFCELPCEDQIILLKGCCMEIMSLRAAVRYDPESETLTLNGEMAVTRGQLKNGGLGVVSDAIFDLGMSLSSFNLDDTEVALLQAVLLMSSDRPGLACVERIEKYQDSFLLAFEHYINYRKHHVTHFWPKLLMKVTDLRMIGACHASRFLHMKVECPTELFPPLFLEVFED

CC(=O)Nc1cccc(C)c1
-8.8%: max response [8]
inactive: Potency [1] > 92 µM | Potency [2] > 92 µM | Potency [3] | Potency [4] | Potency [5] | Potency [6] | activation [7] -1.44% | Potency [9] | activation [10] 0.223% | activation [11] -1.12% | Potency [12] | Potency [13] | Potency [14] | Potency [15] | outcome [16]

c1ccc2c(c1)ccc1ccccc12
inactive: Potency [1] > 92 µM | Potency [2] > 92 µM | Potency [17] > 92 µM | Potency [3] | Potency [4] | Potency [5] | Potency [6] | activation [7] 3.65% and 10.6% | Potency [18] | Potency [19] | Potency [9] | activation [10] -2.61% and 2.1% | activation [11] -1.69% and -0.971% | Potency [12] | Potency [13] | Potency [14] | Potency [15] | outcome [16]
-6.28%: max response [8]

CC(C)COC(=O)COc1cc(Cl)c(Cl)cc1Cl
-5.32%: max response [8]
inactive: Potency [1] > 92 µM | Potency [2] > 92 µM | Potency [17] > 92 µM | Potency [20] | Potency [3] | Potency [4] | Potency [5] | Potency [6] | activation [7] -3.56% | Potency [19] | activation [10] -1.51% | activation [11] -1.07% | Potency [13] | Potency [14] | Potency [15] | outcome [16]

OC1CCCCC1
inactive: Potency [1] > 92 µM | Potency [2] > 92 µM | Potency [17] > 92 µM | Potency [20] | Potency [3] | Potency [4] | Potency [5] | Potency [6] | activation [7] -3.35% | Potency [18] | Potency [19] | Potency [9] | activation [10] -2.93% | Potency [13] | Potency [14] | Potency [15] | outcome [16]
-4.1%: max response [8]

c1cc2c3c(c1)ccc1cccc(c13)C2
inactive: Potency [1] > 92 µM | Potency [2] > 92 µM | Potency [17] > 92 µM | Potency [20] | Potency [4] | Potency [5] | Potency [6] | activation [7] -6.79% | Potency [18] | Potency [19] | Potency [9] | activation [10] -4.21% | activation [11] -2.58% | Potency [12] | Potency [13] | Potency [14] | Potency [15] | outcome [16]
-13.6%: max response [8]

Oc1ccc(O)c2c(O)cccc12
inactive: Potency [3] | Potency [4] | activation [7] -3.75% | Potency [18] | Potency [19] | Potency [9] | activation [10] -2.36% | outcome [16]
-16.7%: max response [8]
active: Potency [1] 30 µM | Potency [12] 23.7 µM | Potency [13] 66.8 µM

O=C(O)/C=C/c1ccc(/C=C/C(=O)O)cc1
9.62%: max response [8]
inactive: Potency [1] > 92 µM | Potency [2] > 92 µM | Potency [17] > 92 µM | Potency [20] | Potency [3] | Potency [4] | Potency [5] | Potency [6] | activation [7] 12.3% | activation [10] 1.28% | activation [11] -0.449% | Potency [12] | Potency [13] | Potency [14] | Potency [15] | outcome [16]

C=Cc1cccc(C)c1
inactive: Potency [1] > 92 µM | Potency [2] > 92 µM | Potency [17] > 92 µM | Potency [20] | Potency [3] | Potency [4] | Potency [5] | Potency [6] | activation [7] -2.15% | Potency [18] | Potency [19] | Potency [9] | activation [10] -1.54% | Potency [12] | Potency [13] | Potency [14] | Potency [15] | outcome [16]
-15.6%: max response [8]

C=C(C#N)C(=O)OCC
inactive: Potency [2] > 92 µM | Potency [17] > 92 µM | Potency [20] | Potency [3] | Potency [4] | Potency [5] | Potency [6] | activation [7] -0.945% | Potency [19] | Potency [9] | activation [10] 2.02% | activation [11] -1.44% | Potency [12] | Potency [13] | Potency [14] | Potency [15] | outcome [16]
6.28%: max response [8]

Nc1ccc(-c2ccc(N)c(O)c2)cc1O
inactive: Potency [17] > 92 µM | Potency [4] | activation [7] 0.0418% | Potency [18] | Potency [9] | activation [10] 2.61% | Potency [12] | Potency [13] | Potency [14] | Potency [15] | outcome [16]
active: Potency [1] 32.3 µM

CCCCC(CC)COC(=O)COc1ccc(Cl)cc1Cl (centres undefined)
inactive: Potency [1] > 92 µM | Potency [2] > 92 µM | Potency [17] > 92 µM | Potency [20] | Potency [3] | Potency [4] | Potency [5] | Potency [6] | activation [7] -3.61% and -5.37% | Potency [18] | Potency [19] | Potency [9] | activation [10] -1.29% and -1.26% | Potency [12] | Potency [14] | Potency [15] | outcome [16]
5.67% and -6.26%: max response [8]

CCc1ccc(C(c2ccc(CC)cc2)C(Cl)Cl)cc1
inactive: Potency [1] > 92 µM | Potency [2] > 92 µM | Potency [17] > 92 µM | Potency [20] | Potency [3] | Potency [4] | Potency [5] | Potency [6] | activation [7] 1.14% | Potency [18] | Potency [19] | activation [10] -0.867% | Potency [12] | Potency [14]
